Records with an inconclusive call do not appear. Activity calls are given as the source filed them. The call rests on the fitted dose curve; in most records, active means well fitted curve in the direction sought with a large enough effect (not every such curve was filed as active); inconclusive means small, poorly fitted or top-dose-only effect, or effect the other way, or another doubt; inactive means no such curve, though single readings can be large or run the other way.
assay: Cell viability assay for measurement of the protective activity of small molecules against cell death caused by Zika virus infection in human neural progenitor cells (hNPCs); settings: hNPC ZIKV-induced death protection, ATP luminescence, 72 h; series mostly up to 46.1 µM; protection, negative = more death: at the top concentration;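 further: 0% = ZIKV-infected cells without compound and 100% = uninfected cells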
How it was run: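 Luminescent ATP content after 72 h ZIKV infection (2 FFU/cell) of hNPCs, compounds added 1 h before virus. Protection expressed as percent inhibition of the infection-induced drop in cell viability.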

| SMILES | protection, negative = more death |
| --- | --- |
| C[C@@H](O[C@H]1OCCN(Cc2n[nH]c(=O)[nH]2)[C@@H]1c1ccc(F)cc1)c1cc(C(F)(F)F)cc(C(F)(F)F)c1 | -76.8% (inactive) |
| CN(C)c1ccc(C(=C2C=CC(=[N+](C)C)C=C2)c2ccccc2)cc1 | -80.4% (inactive) |
| COc1ccc(C=CC(=O)Nc2ccccc2C(=O)O)cc1OC | -50% (inactive) |
| Cc1c(C(=O)O)c(O)cc2c1C(=O)c1c(O)c([C@@H]3O[C@H](CO)[C@@H](O)[C@H](O)[C@H]3O)c(O)c(O)c1C2=O | -7.65% (inactive) |
| Oc1cc(O)cc(/C=C/c2ccc(O)c(O)c2)c1 | -63.8% (inactive) |
| O=C(/C=C/c1ccccc1)NCCO | 9.32% (inactive) |
| O=C(Nc1ncc([N+](=O)[O-])s1)c1cccs1 | -40.1% (inactive) |
| CC(C(=O)O)c1ccc(C(=O)c2ccccc2)s1 (stereo unspecified) | -7.59% (inactive) |
| CC1(C)Cc2c(sc(NC(=S)NC(=O)c3ccccc3)c2C(=O)O)CO1 | 2.37% (inactive) |
| COc1ccc(-c2cc(=O)c3c(O)cc(O)cc3o2)cc1O | -43.1% (inactive) |
| COc1cccc(-c2cc(=O)c3ccccc3o2)c1N | -47.7% (inactive) |
| Nc1ccc(N=Nc2ccccc2)c(N)n1 | -38.4% (inactive) |
| CCN(CC)c1ccc(C(=C2C=CC(=[N+](CC)CC)C=C2)c2cc(S(=O)(=O)O)ccc2S(=O)(=O)[O-])cc1 | -44.4% (inactive) |
| CN1CCN(c2cc3c(nn2)Oc2ccccc2N3C)CC1 | 8.35% [at 23.8 µM] (inactive) |
| Cc1csc(NC(=O)c2sc3nc4c(c(C(F)(F)F)c3c2N)CCC4)n1 | -75.6% (inactive) |
| COc1cccc2c1C(=O)c1c(O)c3c(c(O)c1C2=O)C[C@@](O)(C(=O)CO)C[C@@H]3O[C@H]1C[C@H](N)[C@H](O[C@@H]2CCCCO2)[C@H](C)O1 | -84.3% (inactive) |

— PubChem BioAssay AID1224852 (National Center for Advancing Translational Sciences (NCATS), 2016)
